# Test results: PubChem BioAssay (EPA / NIEHS)
# Values joined by “and” are separate entries in the source; they are usually repeats but may differ in a detail not shown here. Equal values may be shown once. Results filed as inconclusive are left out. Active and inactive are the calls of the source. The calls were made as follows: active = hit-call score of the fitted dose curve at least 0.9, where 1 is the maximum; inconclusive = response in the unintended direction; inactive = score below 0.9.
# Key:
# [1] = target: guinea pig Leukotriene D4 Receptor (LTD4), CYSLTR1 (gene 100135514) (UniProt Q2NNR5); assay: NVS_GPCR_gLTD4: NovaScreen (NVS) G Protein-Coupled Receptor Assay for guinea pig Leukotriene D4 Receptor (LTD4) (AID 2283248)
# In short: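 Guinea pig lung membrane preparation; bound radioligand measured by filter scintillation after 1 h, loss of signal versus DMSO marking displacement. Compounds tested at 25 uM in duplicate, hits retested to max 50 uM.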
# [2] = target: human Serotonin, 5-Hydroxytryptamine Receptor 5A (5HT5A), HTR5A (gene 3361) (UniProt P47898); assay: NVS_GPCR_h5HT5A: NovaScreen (NVS) G Protein-Coupled Receptor Assay for human Serotonin, 5-Hydroxytryptamine Receptor 5A (5HT5A) (AID 2283251)
# In short: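 Membranes from HEK293 cells, radioligand binding read by filtration and scintillation after 1 h. Single-concentration duplicate testing at 25 uM, then concentration-response for actives; positive-direction fitting relative to DMSO.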
# [3] = target: human Serotonin, 5-Hydroxytryptamine Receptor 7 (5HT7), HTR7 (gene 3363) (UniProt P34969); assay: NVS_GPCR_h5HT7: NovaScreen (NVS) G Protein-Coupled Receptor Assay for human Serotonin, 5-Hydroxytryptamine Receptor 7 (5HT7) (AID 2283255);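 also: hits reduce specific radioligand binding relative to DMSO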
# In short: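 Filter-bound radioactivity counted after 1 h, with loss of specific radioligand binding fitted against DMSO. Membrane protein came from CHO cells expressing human 5HT7. Chemicals were tested first at 25 uM in duplicate, then in concentration series if active.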
# [4] = target: human Serotonin, 5-Hydroxytryptamine Receptor 6 (5HT6), HTR6 (gene 3362) (UniProt P50406); assay: NVS_GPCR_h5HT6: NovaScreen (NVS) G Protein-Coupled Receptor Assay for human Serotonin, 5-Hydroxytryptamine Receptor 6 (5HT6) (AID 2283253)
# In short: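 Filter scintillation counting of radioligand displacement from HEK293-expressed 5HT6, 1 hour post-dose, with loss of signal relative to DMSO. Single 25 uM duplicates first, with concentration series for confirmation.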
# [5] = target: human Adrenergic, Beta 3 Receptor (Adrb3), ADRB3 (gene 155) (UniProt P13945); assay: NVS_GPCR_hAdrb3: NovaScreen (NVS) G Protein-Coupled Receptor Assay for human Adrenergic, Beta 3 Receptor (Adrb3) (AID 2283262)
# In short: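 A cell-free filter binding assay read by scintillation counting, with displacement of a specific radioligand measured after 1 hour. The receptor source was SK-N-MC extracts (cells pretreated with isoproterenol and 8-bromo-cAMP). Compounds were first tested at 25 uM in duplicate and then in concentration series.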
# [6] = system: guinea pig Leukotriene B4 Receptor (LTB4), gene 100379538; assay: NVS_GPCR_gLTB4: NovaScreen (NVS) G Protein-Coupled Receptor Assay for guinea pig Leukotriene B4 Receptor (LTB4) (AID 2283247)
# In short: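 Membranes from guinea pig spleen incubated 2 h with radioligand and compound; bound counts measured by filtration and scintillation. Screened first at 25 uM in duplicate, then actives titrated to a 50 uM top concentration relative to DMSO.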
# [7] = target: human Adenosine A1 Receptor (AdoRA1), ADORA1 (gene 134) (UniProt P30542); assay: NVS_GPCR_hAdoRA1: NovaScreen (NVS) G Protein-Coupled Receptor Assay for human Adenosine A1 Receptor (AdoRA1) (AID 2283254)
# In short: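 Membranes from human cortical tissue were incubated with radioligand and test chemical for 1 hour, then filtered and counted. Activity was taken as signal loss relative to DMSO, screened at 25 uM in duplicate before concentration-response follow-up.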
# [8] = target: human Endothelin Receptor Type B (ETB), EDNRB (gene 1910) (UniProt P24530); assay: NVS_GPCR_hETB: NovaScreen (NVS) G Protein-Coupled Receptor Assay for human Endothelin Receptor Type B (ETB) (AID 2283267)
# In short: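 Filter-based scintillation readout of radioligand displacement, 4 h, using membranes from human astrocytoma cells. Actives from a 25 uM duplicate screen were retested in concentration-response (top 50 uM) relative to DMSO baseline.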
# [9] = target: guinea pig Opioid, Kappa 1 Receptor (OpiateK), OPRK1 (gene 100135587) (UniProt P41144); assay: NVS_GPCR_gOpiateK: NovaScreen (NVS) G Protein-Coupled Receptor Assay for guinea pig Opioid, Kappa 1 Receptor (OpiateK) (AID 2283252);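 also: radioligand displacement from kappa opioid receptor in guinea pig cerebellar membranes; active means reduced radioligand binding relative to DMSO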
# In short: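 Cell-free tissue prep: guinea pig cerebellar membranes, radioligand displacement, 2 h incubation. Readout: filtration plus scintillation counting. Primary single-point 25 uM duplicate; actives retested in concentration series; DMSO negative control.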
# [10] = target: Type-1 angiotensin II receptor (Homo sapiens) (UniProt P30556); assay: NVS_GPCR_hAT1: NovaScreen (NVS) G Protein-Coupled Receptor Assay for human Angiotensin II receptor type 1 (AT1) (AID 2283263)
# In short: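 Hits from a 25 uM duplicate screen (threshold e.g. 30% inhibition) were run in concentration-response with 50 uM top concentration. Displacement of specific radioligand from KAN-TS membrane preparations measured after 3 h by filter scintillation, DMSO as baseline.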
# [11] = target: human Adenosine A2a Receptor (AdoRA2a), ADORA2A (gene 135) (UniProt P29274); assay: NVS_GPCR_hAdoRA2a: NovaScreen (NVS) G Protein-Coupled Receptor Assay for human Adenosine A2a Receptor (AdoRA2a) (AID 2283256)
# In short: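 HEK293-derived receptor preparation, radioligand displacement, 1.5 h, filtration + scintillation read. Loss of bound signal scored vs DMSO. Single-point 25 uM in duplicate first, then concentration-response for actives.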
# [12] = target: human Adrenergic, Beta 1 Receptor (Adrb1), ADRB1 (gene 153) (UniProt P08588); assay: NVS_GPCR_hAdrb1: NovaScreen (NVS) G Protein-Coupled Receptor Assay for human Adrenergic, Beta 1 Receptor (Adrb1) (AID 2283258)
# In short: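 Membranes/protein extracted from human neuroepithelioma cells, radioligand competition binding read by filtration and scintillation 2 h post-dose. Single 25 uM duplicate screen, then concentration-response follow-up; DMSO as negative control.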
# [13] = target: Beta-2 adrenergic receptor (Homo sapiens) (UniProt P07550); assay: NVS_GPCR_hAdrb2: NovaScreen (NVS) G Protein-Coupled Receptor Assay for human Adrenergic, Beta 2 Receptor (Adrb2) (AID 2283261)
# In short: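 Compounds screened in duplicate at 25 uM, then actives in concentration series. Human beta-2 receptor from CHO material, cell-free; radioligand displacement after 1 h measured by filtration and scintillation against DMSO baseline.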
# [14] = target: human Dopamine Receptor D4.4 (DRD4.4), DRD4 (gene 1815) (UniProt P21917); assay: NVS_GPCR_hDRD4.4: NovaScreen (NVS) G Protein-Coupled Receptor Assay for human Dopamine Receptor D4.4 (DRD4.4) (AID 2283264)
# In short: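 Filter-binding assay with a tritiated or iodinated ligand, cell-free receptor prepared from CHO, 1 hour. Loss of bound radioactivity versus DMSO; single 25 uM duplicate screen, then concentration-response for actives.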
# [15] = target: human Serotonin, 5-Hydroxytryptamine Receptor 2A (5HT2A), HTR2A (gene 3356) (UniProt P28223); assay: NVS_GPCR_h5HT2A: NovaScreen (NVS) G Protein-Coupled Receptor Assay for human Serotonin, 5-Hydroxytryptamine Receptor 2A (5HT2A) (AID 2283249)
# In short: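 Radioligand displacement on human cortex tissue extract, counted by filtration and scintillation 1.5 h post-dosing. Initial single-concentration screen at 25 uM in duplicate, concentration series in follow-up; DMSO as baseline.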
# human Adrenergic, Beta 1 Receptor (Adrb1), ADRB1 (gene 153), sequence (P08588 whole entry, looked up): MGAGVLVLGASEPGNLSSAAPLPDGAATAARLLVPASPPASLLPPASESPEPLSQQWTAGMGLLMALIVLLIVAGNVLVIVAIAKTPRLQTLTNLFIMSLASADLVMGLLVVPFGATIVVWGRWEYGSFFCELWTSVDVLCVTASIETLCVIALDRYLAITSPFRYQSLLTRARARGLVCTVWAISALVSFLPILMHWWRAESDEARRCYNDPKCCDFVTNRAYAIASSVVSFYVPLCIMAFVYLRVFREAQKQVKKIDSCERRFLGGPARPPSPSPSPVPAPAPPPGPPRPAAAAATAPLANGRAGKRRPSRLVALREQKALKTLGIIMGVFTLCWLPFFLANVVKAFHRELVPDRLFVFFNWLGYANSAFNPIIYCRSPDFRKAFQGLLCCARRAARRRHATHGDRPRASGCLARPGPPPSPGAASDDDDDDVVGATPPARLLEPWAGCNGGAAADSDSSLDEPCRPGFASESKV
# human Serotonin, 5-Hydroxytryptamine Receptor 5A (5HT5A), HTR5A (gene 3361), sequence (P47898 whole entry, looked up): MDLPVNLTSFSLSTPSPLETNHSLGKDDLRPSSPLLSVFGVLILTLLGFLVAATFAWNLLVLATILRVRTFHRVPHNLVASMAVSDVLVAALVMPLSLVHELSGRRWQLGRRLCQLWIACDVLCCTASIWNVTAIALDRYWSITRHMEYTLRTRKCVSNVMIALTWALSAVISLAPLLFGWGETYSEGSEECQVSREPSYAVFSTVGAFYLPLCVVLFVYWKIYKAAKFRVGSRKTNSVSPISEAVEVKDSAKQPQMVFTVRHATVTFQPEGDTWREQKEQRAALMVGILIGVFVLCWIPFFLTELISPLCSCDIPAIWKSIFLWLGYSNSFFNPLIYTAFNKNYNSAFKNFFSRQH
# guinea pig Leukotriene D4 Receptor (LTD4), CYSLTR1 (gene 100135514), sequence (Q2NNR5 whole entry, looked up): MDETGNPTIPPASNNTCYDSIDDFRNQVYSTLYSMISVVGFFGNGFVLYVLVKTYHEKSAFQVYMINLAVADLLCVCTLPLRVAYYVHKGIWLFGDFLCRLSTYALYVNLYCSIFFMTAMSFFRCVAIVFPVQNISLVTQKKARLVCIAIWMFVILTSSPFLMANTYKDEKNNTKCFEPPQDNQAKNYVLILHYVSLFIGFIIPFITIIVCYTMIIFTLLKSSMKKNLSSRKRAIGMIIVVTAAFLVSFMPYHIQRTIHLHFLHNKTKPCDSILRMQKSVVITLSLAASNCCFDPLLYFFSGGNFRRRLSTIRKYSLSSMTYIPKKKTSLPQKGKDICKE
# human Adrenergic, Beta 3 Receptor (Adrb3), ADRB3 (gene 155), sequence (P13945 whole entry, looked up): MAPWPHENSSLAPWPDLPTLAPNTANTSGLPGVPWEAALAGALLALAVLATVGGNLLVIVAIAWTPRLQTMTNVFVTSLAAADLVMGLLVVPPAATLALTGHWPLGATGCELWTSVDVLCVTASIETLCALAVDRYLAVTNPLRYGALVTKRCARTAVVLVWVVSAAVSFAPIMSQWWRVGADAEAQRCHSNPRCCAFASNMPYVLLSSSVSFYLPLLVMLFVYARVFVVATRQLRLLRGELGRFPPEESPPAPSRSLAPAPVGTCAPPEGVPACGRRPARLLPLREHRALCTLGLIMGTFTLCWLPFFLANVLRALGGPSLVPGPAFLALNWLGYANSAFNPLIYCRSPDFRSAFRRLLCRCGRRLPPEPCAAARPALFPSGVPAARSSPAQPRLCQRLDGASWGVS
# Type-1 angiotensin II receptor (Homo sapiens), sequence (P30556 whole entry, looked up): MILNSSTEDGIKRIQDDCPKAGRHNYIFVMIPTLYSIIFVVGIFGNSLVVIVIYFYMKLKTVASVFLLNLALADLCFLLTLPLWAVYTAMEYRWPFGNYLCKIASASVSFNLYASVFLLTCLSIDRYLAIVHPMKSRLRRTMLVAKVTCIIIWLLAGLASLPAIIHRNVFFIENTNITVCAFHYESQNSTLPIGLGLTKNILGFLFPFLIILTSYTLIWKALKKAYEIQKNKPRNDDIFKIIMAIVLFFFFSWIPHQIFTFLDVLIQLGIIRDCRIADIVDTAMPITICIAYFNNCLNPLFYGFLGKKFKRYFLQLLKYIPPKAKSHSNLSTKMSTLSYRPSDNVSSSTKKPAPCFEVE
# human Serotonin, 5-Hydroxytryptamine Receptor 7 (5HT7), HTR7 (gene 3363), sequence (P34969 whole entry, looked up): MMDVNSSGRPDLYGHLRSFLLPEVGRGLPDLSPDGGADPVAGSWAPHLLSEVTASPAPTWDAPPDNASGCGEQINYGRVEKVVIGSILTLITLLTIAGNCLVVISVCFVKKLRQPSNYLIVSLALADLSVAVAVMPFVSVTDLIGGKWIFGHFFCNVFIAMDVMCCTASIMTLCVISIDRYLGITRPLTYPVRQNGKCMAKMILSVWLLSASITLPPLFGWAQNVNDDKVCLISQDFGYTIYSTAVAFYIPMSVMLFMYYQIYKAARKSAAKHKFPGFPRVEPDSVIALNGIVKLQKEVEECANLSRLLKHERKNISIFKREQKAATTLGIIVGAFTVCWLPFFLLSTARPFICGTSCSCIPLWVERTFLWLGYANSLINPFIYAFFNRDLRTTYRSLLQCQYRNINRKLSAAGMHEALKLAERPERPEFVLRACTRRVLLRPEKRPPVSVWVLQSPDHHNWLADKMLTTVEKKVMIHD
# guinea pig Opioid, Kappa 1 Receptor (OpiateK), OPRK1 (gene 100135587), sequence (P41144 whole entry, looked up): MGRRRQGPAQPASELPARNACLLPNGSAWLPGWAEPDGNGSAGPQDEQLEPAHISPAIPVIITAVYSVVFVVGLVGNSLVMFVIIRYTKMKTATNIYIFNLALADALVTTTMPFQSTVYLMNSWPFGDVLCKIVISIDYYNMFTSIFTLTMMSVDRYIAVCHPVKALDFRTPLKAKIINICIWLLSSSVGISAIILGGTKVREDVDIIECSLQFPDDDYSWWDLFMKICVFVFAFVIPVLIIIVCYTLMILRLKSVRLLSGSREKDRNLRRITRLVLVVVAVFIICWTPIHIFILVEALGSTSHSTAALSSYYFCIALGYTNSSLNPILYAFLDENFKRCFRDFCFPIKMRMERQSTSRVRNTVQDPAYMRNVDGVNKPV
# human Adenosine A1 Receptor (AdoRA1), ADORA1 (gene 134), sequence (P30542 whole entry, looked up): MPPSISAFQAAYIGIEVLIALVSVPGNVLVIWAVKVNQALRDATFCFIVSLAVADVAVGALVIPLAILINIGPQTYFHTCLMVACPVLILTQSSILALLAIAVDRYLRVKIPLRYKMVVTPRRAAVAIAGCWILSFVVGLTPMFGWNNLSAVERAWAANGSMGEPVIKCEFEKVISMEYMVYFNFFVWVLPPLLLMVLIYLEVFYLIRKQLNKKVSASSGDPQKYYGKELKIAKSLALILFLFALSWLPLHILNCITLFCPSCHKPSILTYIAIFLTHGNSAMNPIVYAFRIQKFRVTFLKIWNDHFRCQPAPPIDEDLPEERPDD
# human Serotonin, 5-Hydroxytryptamine Receptor 6 (5HT6), HTR6 (gene 3362), sequence (P50406 whole entry, looked up): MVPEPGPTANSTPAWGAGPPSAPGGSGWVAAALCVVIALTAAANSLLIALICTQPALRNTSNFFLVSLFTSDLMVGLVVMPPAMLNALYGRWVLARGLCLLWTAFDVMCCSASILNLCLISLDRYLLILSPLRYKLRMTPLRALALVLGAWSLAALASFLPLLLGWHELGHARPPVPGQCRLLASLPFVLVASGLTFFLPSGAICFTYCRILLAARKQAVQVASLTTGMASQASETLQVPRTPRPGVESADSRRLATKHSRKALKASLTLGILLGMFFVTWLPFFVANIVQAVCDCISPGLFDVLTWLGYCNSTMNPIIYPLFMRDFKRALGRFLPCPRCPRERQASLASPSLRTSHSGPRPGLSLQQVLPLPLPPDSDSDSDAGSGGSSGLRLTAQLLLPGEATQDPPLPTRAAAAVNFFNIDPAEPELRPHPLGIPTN
# human Adenosine A2a Receptor (AdoRA2a), ADORA2A (gene 135), sequence (P29274 whole entry, looked up): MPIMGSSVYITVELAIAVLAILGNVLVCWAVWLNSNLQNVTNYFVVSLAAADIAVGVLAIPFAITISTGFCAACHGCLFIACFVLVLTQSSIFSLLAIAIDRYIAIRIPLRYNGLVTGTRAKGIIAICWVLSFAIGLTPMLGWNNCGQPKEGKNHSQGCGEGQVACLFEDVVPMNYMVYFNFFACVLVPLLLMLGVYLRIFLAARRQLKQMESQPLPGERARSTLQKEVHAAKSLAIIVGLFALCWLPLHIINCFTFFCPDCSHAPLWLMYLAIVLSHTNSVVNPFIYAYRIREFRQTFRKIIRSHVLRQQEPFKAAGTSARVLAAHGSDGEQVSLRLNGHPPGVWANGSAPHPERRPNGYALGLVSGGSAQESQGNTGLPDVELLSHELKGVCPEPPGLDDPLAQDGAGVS
# human Dopamine Receptor D4.4 (DRD4.4), DRD4 (gene 1815), sequence (P21917 whole entry, looked up): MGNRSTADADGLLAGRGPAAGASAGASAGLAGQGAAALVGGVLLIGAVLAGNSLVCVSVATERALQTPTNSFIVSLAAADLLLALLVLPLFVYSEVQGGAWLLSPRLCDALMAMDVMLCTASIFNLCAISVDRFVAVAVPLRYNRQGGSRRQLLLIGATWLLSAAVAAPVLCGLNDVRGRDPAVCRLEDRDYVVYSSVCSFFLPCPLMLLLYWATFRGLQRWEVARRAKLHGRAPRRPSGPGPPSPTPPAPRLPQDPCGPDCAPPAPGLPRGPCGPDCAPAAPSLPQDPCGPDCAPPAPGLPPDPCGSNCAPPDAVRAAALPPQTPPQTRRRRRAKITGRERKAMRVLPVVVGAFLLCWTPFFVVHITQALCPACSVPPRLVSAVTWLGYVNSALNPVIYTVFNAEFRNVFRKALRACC
# Beta-2 adrenergic receptor (Homo sapiens), sequence (P07550 whole entry, looked up): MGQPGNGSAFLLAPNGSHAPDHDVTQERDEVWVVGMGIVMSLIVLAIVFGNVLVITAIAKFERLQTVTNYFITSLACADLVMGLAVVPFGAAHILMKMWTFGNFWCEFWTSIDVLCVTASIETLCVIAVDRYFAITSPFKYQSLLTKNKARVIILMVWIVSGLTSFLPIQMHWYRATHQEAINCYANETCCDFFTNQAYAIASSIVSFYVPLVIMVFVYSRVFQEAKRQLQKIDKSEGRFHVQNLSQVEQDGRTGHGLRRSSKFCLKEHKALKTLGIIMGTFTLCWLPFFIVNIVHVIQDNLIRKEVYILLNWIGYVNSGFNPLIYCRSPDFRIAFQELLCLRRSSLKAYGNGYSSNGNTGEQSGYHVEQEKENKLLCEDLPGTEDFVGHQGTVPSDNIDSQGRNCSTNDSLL
structure (smiles),measurement,setting,value
CC[C@H](NC(=O)c1cc(F)ccc1NS(=O)(=O)c1cccc2cccnc12)c1ccccc1,outcome,[1],inactive
CCN(Cc1cccnc1)C(=O)c1cccc(Cl)c1[C@]1(C)C(=O)N(Cc2ccc(OC)cc2OC)c2ccc(Cl)cc21,AC50,[1],9.32 µM (active)
CN1C(=O)N(c2ccccc2Br)Cc2cnc(Nc3ccc4c(c3)OCC(CO)O4)nc21 (centres undefined),outcome,[2],inactive
same,outcome,[3],inactive
C[C@]12CC[C@@H]3c4ccc(O)cc4CC[C@H]3[C@@H]1CC[C@H]2O,AC50,[4],25 µM (active)
CCCCOC(=O)CC(CC(=O)OCCCC)(OC(C)=O)C(=O)OCCCC,outcome,[5],inactive
CCCOC(=O)c1cc(O)c(O)c(O)c1,outcome,[6],inactive
same,AC50,[7],14.4 µM (active)
CCCCCc1ccc(N)cc1,outcome,[8],inactive
O=c1[nH]sc2ccccc12,AC50,[1],3.31 µM (active)
same,AC50,[2],14.2 µM (active)
same,AC50,[9],21.5 µM (active)
same,AC50,[4],14.3 µM (active)
same,AC50,[3],14.7 µM (active)
same,AC50,[10],25 µM (active)
CO[C@H]1/C=C/O[C@@]2(C)Oc3c(C)c(O)c4c(O)c(c(/C=N/N5CCN(C)CC5)c(O)c4c3C2=O)NC(=O)/C(C)=C\C=C\[C@H](C)[C@H](O)[C@@H](C)[C@@H](O)[C@@H](C)[C@H](OC(C)=O)[C@@H]1C,outcome,[10],inactive
CCCCCCCCOC(=O)c1cc(O)c(O)c(O)c1,AC50,[2],25 µM (active)
same,AC50,[7],12.4 µM (active)
same,AC50,[3],17 µM (active)
same,AC50,[11],8.09 µM (active)
same,AC50,[12],22.6 µM (active)
Clc1cc(Cl)c2c(c1)N=C1CCCCCN1C2,AC50,[9],10.5 µM (active)
same,outcome,[5],inactive
CC/C(=C(/CC)c1ccc(O)cc1)c1ccc(O)cc1,AC50,[1],5.08 µM (active)
same,outcome,[2],inactive
same,AC50,[9],15.1 µM (active)
same,AC50,[4],25 µM (active) and 19.5 µM (active)
same,AC50,[7],4.81 µM (active)
same,AC50,[12],43.5 µM (active)
same,AC50,[13],40.3 µM (active)
same,AC50,[5],13.9 µM (active)
same,outcome,[14],inactive
Cc1cc(F)ccc1-c1cc(N2CC[C@@H](O)[C@H]2CO)ncc1N(C)C(=O)C(C)(C)c1cc(C(F)(F)F)cc(C(F)(F)F)c1,outcome,[1],inactive
same,AC50,[2],7.83 µM (active)
same,AC50,[4],11.7 µM (active)
same,AC50,[7],20.4 µM (active)
same,AC50,[3],2.69 µM (active)
same,AC50,[11],20.4 µM (active)
same,AC50,[12],20.4 µM (active)
same,outcome,[13],inactive
OC12N=C(c3ccccc3)SC1Cc1cc(Cl)ccc12 (centres undefined),outcome,[15],inactive
CC(O)CC(C)(C)O (centres undefined),AC50,[5],0.159 µM (active)
c1ccc(C[n+]2cccc3ccccc32)cc1,AC50,[9],11.8 µM (active)
CCN(Cc1cccc(S(=O)(=O)O)c1)c1ccc(C(=C2C=CC(=[N+](CC)Cc3cccc(S(=O)(=O)O)c3)C=C2)c2ccccc2S(=O)(=O)[O-])cc1,AC50,[3],10.3 µM (active)
Cc1occc1C(=O)Nc1ccc(C(=O)N2CCC(F)(F)/C(=C\C(=O)N3CCC(N4CCCCC4)CC3)c3ccccc32)cc1,AC50,[9],2.49 µM (active)
same,AC50,[7],3.24 µM (active)
same,AC50,[3],4.89 µM (active)
same,AC50,[11],2.33 µM (active)
same,outcome,[5],inactive
CCCCCCCCN(C)CCCCCCCC,outcome,[5],inactive
Cc1cc2c(cc1C(F)(F)F)N(C(=O)Nc1ccc(Oc3cccnc3C)nc1)CC2,AC50,[2],4.76 µM (active)
same,AC50,[4],2.91 µM (active)
same,outcome,[3],inactive
CCCCCCCCOc1ccc(C(=O)c2ccccc2)c(O)c1,outcome,[12],inactive
Oc1ccc2ccccc2c1,outcome,[7],inactive
same,outcome,[14],inactive
CC(C)(C)c1csc(-c2cc3cc(OCc4ccccc4CC(=O)O)ccc3o2)n1,AC50,[1],0.0125 µM (active)
same,outcome,[2],inactive
same,outcome,[12],inactive
same,outcome,[10],inactive
O=C1CCC(C2CCCCC2)CC1,outcome,[10],inactive
CCCCCCCC[Si](OCC)(OCC)OCC,outcome,[9],inactive
CCCCOC(=O)c1ccc(O)cc1,outcome,[9],inactive
same,AC50,[7],11.7 µM (active)
